The nature of assay [1]: qHTS assay to identify small molecule antagonists of the vitamin D receptor (VDR) signaling pathway - cell viability counter screen (AID 743225). Also: nearly all actives have a fitted effect of over 50% in size. A digest of the protocol:
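VDR-UAS-bla HEK 293T cells were plated and incubated 4 h at 37C, then dosed with compound plus 3 nM (final) 1-alpha,25-dihydroxyvitamin D3 for 16 h. After the 2 h beta-lactamase read, viability in the same wells was read as CellTiter-Glo luminescence after 30 min at room temperature.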

Assay [2] in a line: qHTS assay to identify small molecule agonists of the NFkB signaling pathway - cell viability counter screen (AID 1159515; calls by dose curve; also: series mostly up to about 61 µM; nearly all actives have a fitted effect of over 55% in size). Summed up: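 Cells are seeded (2,000 NFkB-bla ME-180 per well), rested overnight, and dosed with DMSO-dissolved compounds for 5 hr at 37 C. Viability is then read by CellTiter-Glo luminescence after 30 min at room temperature.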
On the technique in general: In qHTS, concentration-response curves come from the screen itself.

Assay [3] can be described thus: qHTS assay to identify small molecule agonists of the endoplasmic reticulum stress response signaling pathway (AID 1159516; active = well fitted activation curve with a large enough effect in the signal ratio in the repeat runs, not every such curve was filed as active; the % refers to the signal ratio). Summed up:
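Cells are seeded at 1,500 per well and incubated overnight. Compounds in DMSO are added for 5 hr at 37 C, then beta-lactamase FRET substrate for 2 hr at room temperature, and fluorescence at 460 and 530 nm is measured.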

A short description of assay [4]: qHTS assay to identify small molecule agonists of the endoplasmic reticulum stress response signaling pathway - cell viability counter screen (AID 1159517; calls by dose curve;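 also: HeLa cells carrying an ER stress response element beta-lactamase reporter; series mostly up to about 61 µM; nearly all actives have a fitted effect of over 50% in size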). A digest of the protocol: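 In parallel with the ESRE reporter read, cytotoxicity was scored by CellTiter-Glo luminescence (30 min, room temperature) on HeLa ESRE-bla cells dosed for 5 hr.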
The nature of assay [5]: qHTS assay to identify small molecule antagonists of the retinoid-related orphan receptor gamma (ROR-gamma) signaling pathway - cell viability counter screen (AID 1159520). Also: nearly all actives have a fitted effect of over 50% in size. Summed up:
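Tet-on ROR gamma CHO cells were given compounds for 2 hr, then doxycycline hyclate at 1 uM final, and incubated 16 hr at 37 C. Viability was measured as ATP content by CellTiter-Glo luminescence.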

Assay [6] addresses Nuclear receptor ROR-gamma (Homo sapiens) (UniProt P51449). In words: qHTS assay to identify small molecule antagonists of the retinoid-related orphan receptor gamma (ROR-gamma) signaling pathway (AID 1159521;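 also: CHO cells with doxycycline inducible ROR-gamma driving an RORE luciferase reporter; top concentration of the series differs between compounds; nearly all actives have a fitted effect of over 50% in size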). A digest of the protocol: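 Tet-on ROR-gamma CHO cells with ROR response element-luciferase reporter; compounds added 2 hr before 1 uM doxycycline induction, then 16 hr at 37 C. Antagonism scored as decreased ONE-Glo luminescence.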

Assay [7] in a line: qHTS assay to identify small molecule agonists of the AP-1 signaling pathway - cell viability counter screen (AID 1159525; calls by dose curve; also: nearly all actives have a fitted effect of over 55% in size). A digest of the protocol:
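Same-well cytotoxicity counter screen of the Tox21 10K library in ME-180 cells. The readout is ATP-dependent luminescence after 5 h compound treatment. Data are normalised to DMSO and tetra n-octyl ammonium bromide controls.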

Assay [8] can be described thus: qHTS assay to identify small molecule agonists of the AP-1 signaling pathway (AID 1159526; calls by dose curve).
Assay [9] concerns the target Retinoic acid receptor RXR-alpha (Homo sapiens) (UniProt P19793). In words: qHTS assay to identify small molecule agonists of the RXR signaling pathway (AID 1159527; calls by dose curve; also: nearly all actives have a fitted effect of over 35% in size). Summed up: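 GeneBLAzer RXR-alpha-UAS-bla HEK 293T cells in 2% charcoal-stripped FBS medium were exposed to compounds for 16 hr at 37 C in agonist mode. Beta-lactamase reporter read as 460/530 nm FRET ratio after 2 hr substrate loading.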

Assay [10] is described as follows: qHTS assay to identify small molecule agonists of the RXR signaling pathway - cell viability counter screen (AID 1159529). Summed up: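 RXR-alpha-UAS-bla HEK 293T cells in medium with 2% charcoal-stripped FBS were pre-incubated 5 hr, then compound-treated 16 hr at 37 C. Viability was read by CellTiter-Glo luminescence in the same wells as the beta-lactamase assay, with tetraoctyl ammonium bromide as positive control.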

The nature of assay [11]: qHTS assay to identify small molecule antagonists of the retinoid acid receptor (RAR) signaling pathway - cell viability counter screen (AID 1159551). Also: nearly all actives have a fitted effect of over 35% in size. A digest of the protocol: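 Cells (C3RL4) are plated, incubated overnight, dosed with compound in DMSO, then given retinol at 1 uM final. After 6 h at 37 C, CellTiter-Glo is added and luminescence read following 30 min at room temperature.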

Assay [12] is described as follows: qHTS assay to identify small molecule antagonists of the retinoic acid receptor (RAR) signaling pathway (AID 1159552; also: nearly all actives have a fitted effect of over 50% in size). A digest of the protocol: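 Retinol signaling pathway inhibitors screened in C3RL4 RARE-luciferase reporter cells seeded overnight at 37 C, then compounds added with 1 uM (final) retinol as pathway substrate. After 6 hr at 37 C, luciferase luminescence read after 30 min at room temperature.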

A short description of assay [13]: qHTS assay to identify small molecule antagonists of the estrogen related receptor (ERR) signaling pathway from Tox21 library - cell viability counter screen (AID 1224834). Also: nearly all actives have a fitted effect of over 30% in size. Summed up:
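ERR cells, 2,000/well; 6 h settle at 37 C/5% CO2; pin-tool compound transfer in DMSO; 17.5 h at 37 C; CellTiter-Fluor, 30 min; fluorescence intensity.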

In assay [14] the target is Luciferin 4-monooxygenase (Photinus pyralis) (UniProt P08659). In words: qHTS assay to identify small molecule inhibitors of firefly luciferase (AID 1224835). Also: series mostly up to about 120 µM; nearly all actives have a fitted effect of over 25% in size. A digest of the protocol: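 Biochemical qHTS: compounds run as interplate titrations against purified firefly enzyme, with D-luciferin and ATP each at its KM concentration. Light output recorded by CCD imaging.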

Assay [15] is described as follows: qHTS assay to identify small molecule agonists of the constitutive androstane receptor (CAR) signaling pathway - cell viability counter screen (AID 1224836). Also: series mostly up to about 92 µM; nearly all actives have a fitted effect of over 45% in size. Summed up:
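HepG2 cells stably carrying hCAR and a CYP2B6-2.2kb reporter; 15-concentration compounds plus PK11195 (final 0.75 uM), 23 hr at 37 C/5% CO2. Viability read by CellTiter-Fluor fluorescence.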

A short description of assay [16]: qHTS assay to identify small molecule antagonists of the constitutive androstane receptor (CAR) signaling pathway - cell viability counter screen (AID 1224837). Also: series mostly up to about 92 µM; nearly all actives have a fitted effect of over 45% in size. A digest of the protocol:
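Viability was measured with CellTiter-Fluor in a HepG2 line carrying stably transfected hCAR and a CYP2B6-2.2kb construct. Cells were exposed for 23 hr at 37 C to 15 compound concentrations with 50 nM CITCO as agonist.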

Assay [17] deals with Nuclear receptor subfamily 1 group I member 3 (Homo sapiens) (UniProt Q14994). In words: qHTS assay to identify small molecule antagonists of the constitutive androstane receptor (CAR) signaling pathway (AID 1224838).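 Also: HepG2 cells stably expressing hCAR with CYP2B6 luciferase reporter stimulated by CITCO; nearly all actives have a fitted effect of over 40% in size.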 Summed up:
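Antagonist mode used CITCO at a final 50 nM to activate CAR in human hepatoma HepG2 cells carrying stable hCAR and a 2.2 kb CYP2B6 promoter-luciferase construct. Compounds were tested at 15 concentrations over 24 h, with luminescence as the end point.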

A short description of assay [18]: qHTS assay to identify small molecule antagonists of the estrogen related receptor signaling pathway with the pleiotropic PPARgamma coactivator (PGC) from Tox21 10K library - cell viability counter screen (AID 1224840; active = well fitted cell-killing curve with a large enough effect in the repeat runs, not every such curve was filed as active; also: nearly all actives have a fitted effect of over 40% in size). A digest of the protocol:
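Multiplexed viability counter screen in the PGC/ERR cell line: cells treated with DMSO-dissolved compounds for 17.5 hours at 37 C, then viability measured as CellTiter-Fluor fluorescence.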

Assay [19] in a line: qHTS assay to identify small molecule agonists of the retinoic acid receptor (RAR) signaling pathway (AID 1159553). Also: potency is read from the fitted curve at half-maximal effect. A digest of the protocol:
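Seed C3RL4 reporter cells at 1,000 per well and incubate overnight at 37 C. Add compounds in DMSO, incubate 6 hr. Add luciferase reagent, wait 30 min at room temperature, read luminescence.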

The target in assay [20] is Nuclear receptor subfamily 1 group I member 3 (Homo sapiens) (UniProt Q14994). In words: qHTS assay to identify small molecule agonists of the constitutive androstane receptor (CAR) signaling pathway (AID 1224839). Also: series mostly up to about 92 µM; nearly all actives have a fitted effect of over 15% in size. A digest of the protocol:
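HepG2 cells stably co-transfected with hCAR and a CYP2B6-2.2kb luciferase reporter; compounds at 15 concentrations with 0.75 uM PK11195 present. After 24 hr at 37 C, luciferase read by ONE-Glo luminescence.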

The record followed here is PubChem BioAssay (Tox21).

Records with an inconclusive call do not appear. A number with no mark means an inactive call. Active and inactive are the calls of the source. Unless noted, calls follow the shape of the dose curve; as a rule, active = well fitted curve in the direction sought with a large enough effect in the repeat runs; inconclusive = weak or mixed curves; inactive = no such curve, though single readings can be large; an effect the other way counts as inactive or inconclusive.

Chain of Nuclear receptor subfamily 1 group I member 3 (Homo sapiens) (Q14994 whole entry, looked up): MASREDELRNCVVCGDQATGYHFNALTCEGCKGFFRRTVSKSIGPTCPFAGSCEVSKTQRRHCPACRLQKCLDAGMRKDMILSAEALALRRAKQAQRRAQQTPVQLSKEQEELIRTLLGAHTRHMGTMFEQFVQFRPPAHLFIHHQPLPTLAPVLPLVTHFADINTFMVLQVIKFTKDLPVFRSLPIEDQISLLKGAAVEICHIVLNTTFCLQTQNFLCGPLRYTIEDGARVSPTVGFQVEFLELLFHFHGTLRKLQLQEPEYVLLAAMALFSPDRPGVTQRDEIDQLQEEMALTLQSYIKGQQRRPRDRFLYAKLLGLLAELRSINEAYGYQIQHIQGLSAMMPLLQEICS
Chain of Luciferin 4-monooxygenase (Photinus pyralis) (P08659 whole entry, looked up): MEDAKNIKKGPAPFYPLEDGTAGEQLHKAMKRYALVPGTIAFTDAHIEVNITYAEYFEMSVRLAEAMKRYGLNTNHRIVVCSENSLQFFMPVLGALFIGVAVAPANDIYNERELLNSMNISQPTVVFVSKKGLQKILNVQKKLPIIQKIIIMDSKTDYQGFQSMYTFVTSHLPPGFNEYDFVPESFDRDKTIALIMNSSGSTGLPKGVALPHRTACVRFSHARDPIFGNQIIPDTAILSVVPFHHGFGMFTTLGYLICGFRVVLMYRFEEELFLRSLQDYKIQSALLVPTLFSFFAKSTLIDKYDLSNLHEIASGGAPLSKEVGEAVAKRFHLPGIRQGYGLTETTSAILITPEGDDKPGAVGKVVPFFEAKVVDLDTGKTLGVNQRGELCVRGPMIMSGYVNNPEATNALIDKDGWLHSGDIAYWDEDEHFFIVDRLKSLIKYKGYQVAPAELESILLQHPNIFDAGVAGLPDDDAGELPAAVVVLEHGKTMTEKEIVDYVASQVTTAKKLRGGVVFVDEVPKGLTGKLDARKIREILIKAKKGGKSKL
Chain of Retinoic acid receptor RXR-alpha (Homo sapiens) (P19793 whole entry, looked up): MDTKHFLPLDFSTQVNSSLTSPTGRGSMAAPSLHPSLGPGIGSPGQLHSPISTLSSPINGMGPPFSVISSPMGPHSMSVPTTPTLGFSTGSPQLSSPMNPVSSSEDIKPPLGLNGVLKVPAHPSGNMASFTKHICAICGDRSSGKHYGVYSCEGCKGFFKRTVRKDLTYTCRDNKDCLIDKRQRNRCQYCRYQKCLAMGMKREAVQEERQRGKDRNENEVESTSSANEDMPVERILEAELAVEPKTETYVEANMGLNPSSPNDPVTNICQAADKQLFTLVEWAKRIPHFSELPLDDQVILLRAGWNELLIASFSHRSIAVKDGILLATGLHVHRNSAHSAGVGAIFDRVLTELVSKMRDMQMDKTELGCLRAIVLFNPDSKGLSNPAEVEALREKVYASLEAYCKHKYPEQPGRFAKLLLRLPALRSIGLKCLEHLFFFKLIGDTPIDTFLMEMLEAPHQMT

Turning to `CC1(C)CC(N)CC(C)(C)N1`, the molecule was called inactive in assay [1], in assay [2], in [4], in assay [5], in assay [6] and in assay [7]. Further, the molecule was called inactive in assay [11], in assay [12], in assay [13], in assay [15], in [16] and in [17]. Further, in [18], the molecule was called inactive. Also, the Potency entry in assay [3], in assay [8], in [9], in assay [10] and in [14] was “inactive” each time.
On to `CC(=O)Oc1ccc(C(C)=O)cc1`, for which the molecule was called inactive in assay [1], in [2], in assay [4], in assay [5], in [6] and in assay [7]. The molecule was called inactive in assay [11], in assay [12], in assay [16], in assay [17] and in [18]. For the same molecule, the Potency result in assay [3], in assay [8], in assay [9], in assay [10], in assay [19] and in [14] was “inactive” throughout.
On to `Cc1cc(O)c(Cl)cc1C`, for which the call in [1], in assay [2], in [4], in assay [5], in assay [6] and in [7] was inactive. For the same molecule, the call in assay [11], in assay [12], in assay [15], in assay [16], in assay [17] and in assay [18] was inactive. For the same molecule, the Potency result in assay [3], in assay [8], in assay [9], in assay [10], in assay [19] and in assay [14] was “inactive” in each case. In addition, in assay [20], the Potency result is “inactive”.
Regarding `Cc1nnc(C(=O)NC(C)(C)c2nc(C(=O)NCc3ccc(F)cc3)c(O)c(=O)n2C)o1`, the result in assay [1], in assay [2], in assay [4], in assay [5], in [6] and in [7] was inactive. For the same molecule, the result in assay [11], in assay [12], in assay [13], in assay [16] and in assay [18] was inactive. Also, the Potency entry in assay [3], in assay [8], in [9], in assay [10] and in assay [14] was “inactive” each time. Besides, the Potency in assay [19] was 33.5 µM (active).
On to `NS(=O)(=O)c1cc2c(cc1C(F)(F)F)NCNS2(=O)=O`, for which the molecule was classed as inactive in assay [2], in assay [4], in assay [5], in assay [6], in assay [7] and in [11]. The outcome in [12], in assay [15], in assay [16] and in assay [18] was inactive. Further, the Potency result in assay [3], in assay [8], in assay [9], in [10], in [19] and in assay [14] was “inactive” in each case.
With `N#Cc1ccccc1C#N`, the outcome in assay [1], in [2], in assay [4], in [5], in assay [6] and in assay [7] was inactive. Also, the molecule was classed as inactive in assay [11], in assay [12], in [15], in assay [16] and in assay [18]. Also, the Potency entry in [3], in assay [8], in [9], in [10], in [19] and in assay [14] was “inactive” each time.
`CC(C)(O)CCCC1=CCC(C=O)CC1` (centres undefined): the outcome in [1], in assay [2], in assay [4], in assay [5], in [6] and in assay [7] was inactive. Moreover, the molecule was classed as inactive in assay [11], in [12], in [15], in [16], in assay [17] and in assay [18]. The Potency entry in assay [3], in assay [8], in assay [9], in assay [10], in assay [19] and in assay [14] was “inactive” in each case. In addition, the Potency result in assay [20] is “inactive”.
In the case of `C=CC(=O)OCCOCCOCC`, the result in assay [2], in [4], in assay [5], in [6], in [7] and in assay [11] was inactive. Further, the outcome in [12], in assay [15], in assay [16] and in assay [18] was inactive. Moreover, the Potency result in [3], in assay [8], in assay [9], in [10], in [19] and in assay [14] was “inactive” throughout.
